Measurements from the supplement of paper PMC9135407.
“And” between values parts separate entries of the source, which are not always exact repeats. Identical values can stand only once. Counter-ions that a name gives are not always drawn. Hit rate of the full screen: of about 5,800 compounds, about 620 (11%) showed activity. What follows is part of a selection rich in actives, with near analogues and random picks from the rest. Unmarked numbers belong to inactive results.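 How the source made its calls: active = score above a cut-off or among the top three wells of a plate; in these data no inactive exceeds 0.85.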

Tested on: primary human hepatic stellate cells (donor 1)
Experiment: scaled lipid accumulation score (0 = DMSO-like, 1 = nortriptyline-like); higher = stronger HSC inactivation (lipid re-accumulation), active = hit call of the paper
Conditions: 48 h
[1] = library stock concentration: 10 mM
[2] = library stock concentration: 3.33 mM
[3] = library stock concentration: 400 uM
[4] = library stock concentration: 80 uM
[5] = library stock concentration: 2 mM

SMILES: O=C1NCN(c2ccccc2)C12CCN(CCCC(c1ccc(F)cc1)c1ccc(F)cc1)CC2 [Fluspirilen]
- scaled lipid accumulation score: ≤ 0

SMILES: CCNC(=O)N1CCN(CCCC(c2ccc(F)cc2)c2ccc(F)cc2)CC1 [Amperozide hydrochloride]
- scaled lipid accumulation score [1]: 0.661

SMILES: O=C1NCN(c2ccccc2)C12CCN(CCCC(c1ccc(F)cc1)c1ccc(F)cc1)CC2 [Fluspirilene]
- scaled lipid accumulation score [1]: 1.02 (active)

SMILES: O=C(Nc1ccc(C(F)(F)F)cn1)N1CCN(c2ncccc2C(F)(F)F)CC1
- scaled lipid accumulation score [1]: 0.012

SMILES: CCCC[C@@H](C)/C=C(C)/C=C(\C)C(=O)NC1=C[C@@](O)(/C=C/C=C/C=C/C(=O)NC2=C(O)CCC2=O)[C@@H]2O[C@@H]2C1=O [Manumycin A]
- scaled lipid accumulation score (library stock concentration: 9.1 mM): 0.793

SMILES: C=CC(=O)Nc1cc2c(Nc3ccc(F)c(Cl)c3)ncnc2cc1OCCCN1CCOCC1 [listing 1 of 2 here]
- scaled lipid accumulation score [1]: 0.983 (active)

SMILES: C=CC(=O)Nc1ccc2ncnc(Nc3cccc(Br)c3)c2c1
- scaled lipid accumulation score [2]: 0.014
- scaled lipid accumulation score [1]: 0.802

SMILES: COc1cc2ncnc(Nc3ccc(F)c(Cl)c3)c2cc1OCCCN1CCOCC1 [Gefitinib (ZD1839, Iressa) (10 mM)]
- scaled lipid accumulation score [1]: 0.94 (active)

SMILES: C=CC(=O)Nc1cc2c(Nc3ccc(F)c(Cl)c3)ncnc2cc1C#CC(C)(C)N1CCN(C)CC1
- scaled lipid accumulation score [3]: 0.879 (active)

SMILES: COc1cc2ncnc(Nc3ccc(F)c(Cl)c3)c2cc1OCCCN1CCOCC1
- scaled lipid accumulation score [4]: ≤ -0.003
- scaled lipid accumulation score [3]: ≤ -0.009
- scaled lipid accumulation score [5]: 0.19
- scaled lipid accumulation score [1]: 0.65

SMILES: COc1cc2ncnc(Nc3ccc(F)c(Cl)c3)c2cc1OCCCN1CCOCC1 [Gefitinib (ZD1839)] [listing 1 of 2 here]
- scaled lipid accumulation score [1]: 1.05 (active)

SMILES: COc1cc2ncnc(Nc3ccc(F)c(Cl)c3)c2cc1OCCCN1CCOCC1 [Gefitinib]
- scaled lipid accumulation score (library stock concentration: 4.5 mM): 0.19

SMILES: COc1cc2ncnc(Nc3ccc(F)c(Cl)c3)c2cc1OCCCN1CCOCC1 [Gefitinib (ZD1839)] [listing 2 of 2 here]
- scaled lipid accumulation score [2]: 0.43

SMILES: C=CC(=O)Nc1cc2c(Nc3ccc(F)c(Cl)c3)ncnc2cc1OCCCN1CCOCC1 [listing 2 of 2 here]
- scaled lipid accumulation score [4]: 0.045
- scaled lipid accumulation score [3]: ≤ -0.009 and ≤ -0.005
- scaled lipid accumulation score [5]: 0.07 and ≤ -0.005
- scaled lipid accumulation score [1]: 0.314

SMILES: COc1cc2ncnc(Nc3ccc(F)c(Cl)c3)c2cc1OCCCN1CCOCC1 [Gefitinib (ZD1839, Iressa) (0.4 mM)]
- scaled lipid accumulation score [3]: 0.081

SMILES: COc1cc2ncnc(Nc3ccc(F)c(Cl)c3)c2cc1OCCCN1CCOCC1 [Gefitinib (ZD1839, Iressa) (2 mM)]
- scaled lipid accumulation score [5]: 0.864 (active)

SMILES: CC(=O)OCC(=O)[C@@]1(O)[C@H](OC(C)=O)C[C@H]2[C@@H]3CCC4=CC(=O)C=C[C@]4(C)[C@@]3(F)[C@@H](O)C[C@@]21C [Triamcinolone diacetate]
- scaled lipid accumulation score [1]: ≤ 0

SMILES: COc1ncc(-c2ccc3nccc(-c4ccnnc4)c3c2)cc1NS(=O)(=O)c1ccc(F)cc1F
- scaled lipid accumulation score [4]: ≤ -0.009
- scaled lipid accumulation score [3]: ≤ -0.009
- scaled lipid accumulation score [5]: ≤ -0.009
- scaled lipid accumulation score [2]: 0.066
- scaled lipid accumulation score [1]: 0.479 and 0.24

SMILES: O=C(Nc1ccccc1)C12CC1C(=NO)c1ccccc1O2 (stereo unspecified)
- scaled lipid accumulation score [1]: ≤ -0.006

SMILES: Clc1cccc(Nc2nnc(-c3ccccc3)c3ccccc23)c1
- scaled lipid accumulation score [1]: 0.162
- scaled lipid accumulation score (library stock concentration: 15.1 mM): 0.258

SMILES: CCCCCCCCCC(=O)N[C@H](CN1CCOCC1)[C@H](O)c1ccccc1 (racemic) [DL-threo-PDMP (hydrochloride)]
- scaled lipid accumulation score (library stock concentration: 1 mM): 0.001

SMILES: CCCn1c(=O)c(C)cn2nc(N)nc12
- scaled lipid accumulation score [1]: ≤ 0 and 0.03

SMILES: C=C1CC[C@@H]2[C@](C)(CO)[C@H](O)CC[C@@]2(C)[C@@H]1C/C=C1/C(=O)OC[C@H]1O [Andrographolide]
- scaled lipid accumulation score [2]: 0.094
- scaled lipid accumulation score [1]: 0.785

SMILES: C[C@@H]1C[C@H]2[C@@H]3C[C@H](F)C4=CC(=O)C(Cl)=C[C@]4(C)[C@@]3(F)[C@@H](O)C[C@]2(C)[C@@]1(O)C(=O)CO
- scaled lipid accumulation score [1]: ≤ 0

SMILES: CC1(C)S[C@@H]2[C@H](NC(=O)[C@H](N)c3ccc(O)cc3)C(=O)N2[C@H]1C(=O)O [Amoxicillin]
- scaled lipid accumulation score: 0.056
- scaled lipid accumulation score [2]: ≤ 0
- scaled lipid accumulation score [1]: 0.044 and ≤ 0

SMILES: CC1(C)S[C@@H]2[C@H](NC(=O)[C@H](N)c3ccc(O)cc3)C(=O)N2[C@H]1C(=O)O
- scaled lipid accumulation score [1]: 0.145
